Measurements reported in PubChem BioAssay (Tox21).
Where “and” joins values, the source holds several entries; their conditions need not be identical. Identical values can stand only once. Records with an inconclusive call do not appear. Calls of active or inactive are those of the source. Unless noted, calls follow the shape of the full dose curve.

Columns and labels:
[1] = biological target: Gonadotropin-releasing hormone receptor (Homo sapiens) (UniProt P30968); assay: Human gonadotropin-releasing hormone receptor (GnRHR) small molecule agonists, calcium flux assay in GnRHR-HEK293 cells (AID 1920063); also: nearly all actives have a fitted effect of over 35% in size
Procedure, shortened: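 Stable human GnRHR HEK293 line. 18 h plating, then calcium dye for 1 h at 37 C. Agonist-mode compound addition from DMSO stocks; fluorescence monitored 3 min.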

[2] = biological target: KiSS-1 receptor (Homo sapiens) (UniProt Q969F8); assay: Human kisspeptin (KISS1R) small molecule agonists, calcium flux assay in KISS1R-HEK293 cells (AID 1920064; active = well fitted activation curve with a large enough effect in the repeat runs)
Procedure, shortened: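 After overnight (18 h) culture at 37 C/5% CO2, human KISS1R-HEK293 cells received calcium dye for 1 h, then test compound; emission at 540 nm (excitation 480 nm) was tracked for 3 min.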

[3] = G protein-coupled receptor (GPCR) small molecule agonists, calcium flux assay: HEK293 wild type cell line counter screen (AID 1920065)
Procedure, shortened: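 Following 18 h incubation at 37 C/5% CO2, plates got calcium dye for 1 h; compounds, ATP or DMSO were then pinned in and fluorescence followed kinetically (480/540 nm).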

[4] = p53 small molecule agonists, cell-based qHTS assay with human liver microsomes (AID 1963577);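 also: p53 response element beta-lactamase reporter cells with liver microsomes plus NADPH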
Procedure, shortened: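 16 h, 37 C exposure of p53RE-bla cells to compounds with human liver microsomes and NADPH (0.5 mg/mL final each); detection via LiveBLAzer mixture, 2 h dark at room temperature.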

[5] = p53 small molecule agonists, cell-based qHTS assay with rat liver microsomes (AID 1963578)
Procedure, shortened: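 With rat liver microsomes and NADPH present (0.5 mg/mL final each), p53RE-bla cells are treated with compound for 16 h at 37 C. LiveBLAzer detection mixture is then applied for 2 h at room temperature in the dark.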

[6] = p53 small molecule agonists, cell-based qHTS assay with human liver microsomes: qHTS cell viability counter screen (AID 1963579); also: nearly all actives have a fitted effect of over 45% in size; also: potency is read from the fitted curve at half-maximal effect
Procedure, shortened: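 In this multiplexed counter screen, the reporter plates were subsequently treated with CellTiter-Glo so that cell viability, reflected by luminescence, could be recorded for p53RE-bla cells dosed 16 h with compounds under microsomal activation (HLM and NADPH).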

[7] = p53 small molecule agonists, cell-based qHTS assay with rat liver microsomes: qHTS cell viability counter screen (AID 1963580); also: nearly all actives have a fitted effect of over 45% in size; also: potency is read from the fitted curve at half-maximal effect
Procedure, shortened: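 Luminescent ATP readout (CellTiter-Glo, 30 min at room temperature) reports viability of p53RE-bla HCT-116 cells after 16 h at 37 C with test compounds under metabolic activation by rat liver microsomes and NADPH at 0.5 mg/mL final each.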

[8] = p53 small molecule agonists, cell-based qHTS assay: qHTS cell viability counter screen (AID 1963581); also: nearly all actives have a fitted effect of over 45% in size; also: potency is read from the fitted curve at half-maximal effect
Procedure, shortened: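 qHTS counter screen: 16 h compound exposure at 37 C of p53RE-bla HCT-116 cells (4,000 per well, seeded 5 h prior), cell viability by ATP luminescence.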

[9] = biological target: 5-hydroxytryptamine receptor 2A (Homo sapiens) (UniProt P28223); assay: 5-hydroxytryptamine receptor 2A (HTR2A) small molecule antagonists, cell-based qHTS assay (AID 1963586); also: nearly all actives have a fitted effect of over 45% in size
Procedure, shortened: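 CHO cells stably expressing human HTR2A were plated for 18 h at 37 C, then loaded with calcium dye for 1 h. Compounds were preincubated 5 min at room temperature before DOI (4 nM solution) was added. Kinetic fluorescence was read for 3 min.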

[10] = biological target: 5-hydroxytryptamine receptor 2A (Homo sapiens) (UniProt P28223); assay: 5-hydroxytryptamine receptor 2A (HTR2A) small molecule agonists, cell-based qHTS assay (AID 1963587); also: nearly all actives have a fitted effect of over 30% in size
Procedure, shortened: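 HTR2A-CHO cells, plated 18 h at 37 C/5% CO2, dye-loaded 1 h at 37 C; compounds in DMSO added by pin tool (agonist mode). Intracellular calcium flux read as kinetic fluorescence on FDSS over 2 min at 1 s intervals.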

[11] = biological target: Muscarinic acetylcholine receptor M1 (Homo sapiens) (UniProt P11229); assay: Cholinergic receptor muscarinic 1 (CHRM1) small molecule antagonists, cell-based qHTS assay (AID 1963588); also: nearly all actives have a fitted effect of over 40% in size
Procedure, shortened: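 Compounds were tested at 15 concentrations in three independent runs. Dye-loaded CHRM1-CHO cells were exposed 5 min at room temperature before stimulation by acetylcholine added at 50nM. Intracellular calcium was read kinetically on FDSS for 3 min.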

[12] = biological target: Muscarinic acetylcholine receptor M1 (Homo sapiens) (UniProt P11229); assay: Cholinergic receptor muscarinic 1 (CHRM1) small molecule agonists, cell-based qHTS assay (AID 1963589); also: nearly all actives have a fitted effect of over 35% in size
Procedure, shortened: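 Kinetic fluorescence (1 s intervals) of calcium-sensitive dye in human M1 CHO cells after compound addition; cells pre-incubated 18 h at 37 C/5% CO2 and dye-loaded 1 h.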

[13] = biological target: Beta-2 adrenergic receptor (Homo sapiens) (UniProt P07550); assay: Adrenergic beta2 receptor (ADRB2) small molecule antagonists, cell-based qHTS assay (AID 1963592); also: nearly all actives have a fitted effect of over 50% in size; also: potency is read from the fitted curve at half-maximal effect; as to activity change, negative = inhibition: series mostly up to about 92 µM
Procedure, shortened: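 Assay format: CHO-ADRB2 cells, 18-20hr seeding at 37C/5% CO2, then compound plus 1nM isoproterenol agonist mix for 0.5hr RT. Homogeneous time-resolved fluorescence cAMP detection after 1hr, expressed as 665/615 nm ratio.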

[14] = biological target: D(2) dopamine receptor (Homo sapiens) (UniProt P14416); assay: Dopamine D2 receptor (DRD2) small molecule agonists, cell-based qHTS assay (AID 1963594); also: nearly all actives have a fitted effect of over 35% in size
Procedure, shortened: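 HEK293 cells stably expressing DRD2 were cultured 24 h at 37 C, then given Ro20-1724 (0.1 mM final) and compounds for 10 min at room temperature. NKH477 (200nM) was then added for 30 min. cAMP was read by HTRF.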

[15] = biological target: D(2) dopamine receptor (Homo sapiens) (UniProt P14416); assay: Dopamine D2 receptor (DRD2) small molecule antagonists, cell-based qHTS assay (AID 1963595; active = well fitted inhibition curve with a large enough effect in the signal ratio in the repeat runs, with a control signal flat; the % refers to the signal ratio)
Procedure, shortened: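 DRD2-HEK293; 0.1 mM Ro20-1724; cpd 10 min RT; NKH477 200 nM + quinpirole 12 nM, 30 min RT; HTRF cAMP (cAMP-d2/anti-cAMP cryptate), 665/620 nm ratio after 1 h.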

[16] = p53 small molecule agonists, cell-based qHTS assay (AID 1963582; active = well fitted activation curve with a large enough effect in the signal ratio in the repeat runs, not every such curve was filed as active; the % refers to the signal ratio)
Procedure, shortened: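 Measured: fluorescence from cleaved LiveBLAzer substrate. System: p53RE-bla cells, 16 h compound treatment at 37 C, 2 h substrate step at room temperature.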

[17] = cAMP Responsive Elements (CRE) small molecule antagonists, cell-based qHTS assay (AID 1963591; active = well fitted inhibition curve with a large enough effect in the signal ratio in the repeat runs, not every such curve was filed as active; the % refers to the signal ratio)
Procedure, shortened: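 Reporter line CRE-bla HEK 293T in dialyzed-FBS DMEM; cells preincubated 18 h, treated 3 h with compound plus NKH477 (0.25 uM final); LiveBLAzer FRET, 2 h RT.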

[18] = biological target: Beta-2 adrenergic receptor (Homo sapiens) (UniProt P07550); assay: Adrenergic beta2 receptor (ADRB2) small molecule agonists, cell-based qHTS assay (AID 1963593);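 also: CHO cells stably overexpressing human ADRB2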
Procedure, shortened: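 CHO cells stably over-expressing ADRB2 were plated overnight at 37C, then dosed with compounds plus a stimulation mix containing 100uM IBMX and 25uM Ro-20-1724 for 0.5hr at room temperature. cAMP was measured by HTRF competition, 1hr.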

[19] = cAMP Responsive Elements (CRE) small molecule agonists, cell-based qHTS assay (AID 1963590)
Procedure, shortened: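 Test agents in DMSO were incubated 3 h at 37 C/5% CO2 with CRE-bla HEK 293T cells seeded 18 h earlier; LiveBLAzer B/G FRET substrate was added and read after 2 h at room temperature.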
% is scaled to controls: 0 for no effect and ±100 for the full control effect.

D(2) dopamine receptor (Homo sapiens), sequence (P14416 whole entry, looked up): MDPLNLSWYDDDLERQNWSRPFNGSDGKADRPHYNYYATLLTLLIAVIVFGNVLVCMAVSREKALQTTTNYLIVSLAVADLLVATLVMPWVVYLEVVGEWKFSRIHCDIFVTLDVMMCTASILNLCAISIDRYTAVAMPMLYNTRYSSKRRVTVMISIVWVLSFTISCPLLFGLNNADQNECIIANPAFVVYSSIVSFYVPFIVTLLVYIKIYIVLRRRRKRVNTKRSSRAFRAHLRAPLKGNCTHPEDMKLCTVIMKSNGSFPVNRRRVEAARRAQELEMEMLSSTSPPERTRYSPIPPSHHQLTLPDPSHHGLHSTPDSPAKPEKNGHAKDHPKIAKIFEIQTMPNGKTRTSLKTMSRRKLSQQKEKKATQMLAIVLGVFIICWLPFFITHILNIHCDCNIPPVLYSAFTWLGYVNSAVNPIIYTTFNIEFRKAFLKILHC
Gonadotropin-releasing hormone receptor (Homo sapiens), sequence (P30968 whole entry, looked up): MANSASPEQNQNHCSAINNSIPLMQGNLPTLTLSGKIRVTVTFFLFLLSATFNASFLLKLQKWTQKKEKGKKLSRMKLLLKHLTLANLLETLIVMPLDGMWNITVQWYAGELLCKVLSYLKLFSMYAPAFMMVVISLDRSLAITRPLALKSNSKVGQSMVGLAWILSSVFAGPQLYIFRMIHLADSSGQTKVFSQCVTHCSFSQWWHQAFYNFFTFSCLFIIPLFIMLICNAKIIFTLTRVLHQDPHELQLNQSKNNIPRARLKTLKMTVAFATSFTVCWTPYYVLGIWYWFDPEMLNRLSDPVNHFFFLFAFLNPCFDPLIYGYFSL
Muscarinic acetylcholine receptor M1 (Homo sapiens), sequence (P11229 whole entry, looked up): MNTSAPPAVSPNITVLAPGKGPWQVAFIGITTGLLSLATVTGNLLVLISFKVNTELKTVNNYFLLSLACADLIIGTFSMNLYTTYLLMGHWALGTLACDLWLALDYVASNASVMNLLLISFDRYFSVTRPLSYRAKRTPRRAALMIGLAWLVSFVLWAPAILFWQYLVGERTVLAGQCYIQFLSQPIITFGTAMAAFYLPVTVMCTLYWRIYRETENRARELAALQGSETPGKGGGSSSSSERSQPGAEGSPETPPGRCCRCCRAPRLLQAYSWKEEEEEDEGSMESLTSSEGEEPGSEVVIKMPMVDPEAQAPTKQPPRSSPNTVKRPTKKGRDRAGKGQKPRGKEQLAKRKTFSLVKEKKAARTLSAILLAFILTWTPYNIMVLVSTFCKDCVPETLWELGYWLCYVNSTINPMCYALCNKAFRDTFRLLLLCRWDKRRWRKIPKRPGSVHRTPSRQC
5-hydroxytryptamine receptor 2A (Homo sapiens), sequence (P28223 whole entry, looked up): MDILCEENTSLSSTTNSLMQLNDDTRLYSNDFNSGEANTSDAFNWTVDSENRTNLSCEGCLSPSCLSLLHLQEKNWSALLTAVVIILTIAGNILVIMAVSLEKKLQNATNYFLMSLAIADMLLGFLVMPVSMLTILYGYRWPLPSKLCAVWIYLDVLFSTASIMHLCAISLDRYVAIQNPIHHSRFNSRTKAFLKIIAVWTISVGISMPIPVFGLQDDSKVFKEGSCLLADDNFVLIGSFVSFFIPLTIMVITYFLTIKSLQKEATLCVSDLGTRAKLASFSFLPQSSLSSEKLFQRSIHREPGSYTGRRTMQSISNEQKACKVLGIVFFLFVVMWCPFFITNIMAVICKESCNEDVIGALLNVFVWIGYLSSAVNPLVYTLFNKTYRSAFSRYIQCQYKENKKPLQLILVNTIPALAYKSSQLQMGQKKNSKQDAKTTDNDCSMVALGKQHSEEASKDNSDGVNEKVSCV
Beta-2 adrenergic receptor (Homo sapiens), sequence (P07550 whole entry, looked up): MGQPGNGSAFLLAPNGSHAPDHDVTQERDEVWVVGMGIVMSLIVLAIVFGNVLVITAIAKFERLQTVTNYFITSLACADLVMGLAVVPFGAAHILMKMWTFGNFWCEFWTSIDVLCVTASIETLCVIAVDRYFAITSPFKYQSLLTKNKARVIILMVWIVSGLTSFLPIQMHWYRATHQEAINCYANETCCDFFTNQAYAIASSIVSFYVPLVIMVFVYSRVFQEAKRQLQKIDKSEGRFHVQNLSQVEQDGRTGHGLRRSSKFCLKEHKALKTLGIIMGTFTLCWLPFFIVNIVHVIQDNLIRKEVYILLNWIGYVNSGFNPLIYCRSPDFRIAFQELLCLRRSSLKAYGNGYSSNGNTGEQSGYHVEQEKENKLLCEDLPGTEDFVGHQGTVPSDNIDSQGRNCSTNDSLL
KiSS-1 receptor (Homo sapiens), sequence (Q969F8 whole entry, looked up): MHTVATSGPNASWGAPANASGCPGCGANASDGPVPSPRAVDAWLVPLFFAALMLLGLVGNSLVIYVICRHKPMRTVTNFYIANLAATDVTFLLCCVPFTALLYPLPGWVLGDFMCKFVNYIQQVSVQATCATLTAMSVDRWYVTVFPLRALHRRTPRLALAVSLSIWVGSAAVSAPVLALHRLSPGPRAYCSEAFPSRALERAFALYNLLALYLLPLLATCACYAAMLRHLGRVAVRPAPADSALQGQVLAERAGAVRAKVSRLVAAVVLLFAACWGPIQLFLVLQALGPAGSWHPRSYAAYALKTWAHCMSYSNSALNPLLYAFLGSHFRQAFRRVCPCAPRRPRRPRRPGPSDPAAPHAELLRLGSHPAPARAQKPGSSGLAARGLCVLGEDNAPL

O=C(N/N=C/c1ccc([N+](=O)[O-])o1)c1ccc(O)cc1
inactive: Potency [1] | Potency [2] | Potency [3] | Potency [4] | Potency [5] | Potency [6] | Potency [7] | Potency [8] | Potency [9] | Potency [10] | Potency [11] | Potency [12] | Potency [13] | Potency [14] | Potency [15]

CN(C)C(=O)C(CCN1CCC(O)(c2ccc(Cl)cc2)CC1)(c1ccccc1)c1ccccc1
active: Potency [13] 11.9 µM
inactive: Potency [1] | Potency [2] | Potency [3] | Potency [8] | Potency [16] | Potency [17] | Potency [14] | Potency [15]

C=CC(=O)Nc1cc2c(Nc3ccc(F)c(Cl)c3)ncnc2cc1OCCCN1CCOCC1
inactive: Potency [1] | Potency [2] | Potency [3] | Potency [5] | Potency [7] | Potency [8] | Potency [16] | Potency [11] | Potency [12] | Potency [13] | Potency [15]

C[C@H]1O[C@@H](O[C@H]2[C@@H](O)C[C@H](O[C@H]3[C@@H](O)C[C@H](O[C@H]4CC[C@@]5(C)[C@H](CC[C@@H]6[C@@H]5C[C@@H](O)[C@]5(C)[C@@H](C7=CC(=O)OC7)CC[C@]65O)C4)O[C@@H]3C)O[C@@H]2C)C[C@H](O)[C@@H]1O
inactive: Potency [1] | Potency [2] | Potency [3] | Potency [13] | Potency [18] | Potency [14] | Potency [15]
active: Potency [6] 0.0903 µM | Potency [7] 205 nM and 90.3 nM | Potency [8] 102 nM and 90.3 nM

CC(C)COC(=O)CC(C(=O)OCC(C)C)S(=O)(=O)O (configuration not stated)
inactive: Potency [1] | Potency [2] | Potency [3] | Potency [4] | Potency [6] | Potency [7] | Potency [8] | Potency [16] | Potency [9] | Potency [10] | Potency [11] | Potency [12] | Potency [19] | Potency [17] | Potency [13] | Potency [14] | Potency [15]

O=C1N=C(O)CN1/N=C/c1ccc(-c2ccc([N+](=O)[O-])cc2)o1
inactive: Potency [1] | Potency [2] | Potency [3] | Potency [6] | Potency [7] | Potency [8] | Potency [9] | Potency [10] | Potency [11] | Potency [12] | Potency [14] | Potency [15]

O=C(CS)OCCOC(=O)CS
inactive: Potency [1] | Potency [2] | Potency [3] | Potency [4] | Potency [7] | Potency [8] | Potency [16] | Potency [9] | Potency [10] | Potency [11] | Potency [12] | Potency [19] | Potency [13] | Potency [18] | Potency [14] | Potency [15]

CC(C)NCC(O)COc1ccc(CC(N)=O)cc1 (configuration not stated)
inactive: Potency [1] | Potency [2] | Potency [3] | Potency [8] | Potency [16] | Potency [19] | Potency [17] | Potency [14] | Potency [15]

c1ccc2sc(SN(C3CCCCC3)C3CCCCC3)nc2c1
inactive: Potency [1] | Potency [2] | Potency [3] | Potency [6] | Potency [7] | Potency [8] | Potency [9] | Potency [10] | Potency [11] | Potency [12] | Potency [19] | Potency [17] | Potency [13] | Potency [18] | Potency [15]

COc1cc(N)ccc1C
inactive: Potency [1] | Potency [2] | Potency [3] | Potency [6] | Potency [7] | Potency [8] | Potency [9] | Potency [10] | Potency [11] | Potency [12] | Potency [19] | Potency [17] | Potency [13] | Potency [18] | Potency [14] | Potency [15]

O=C(CCCN1CCC(O)(c2ccc(Cl)cc2)CC1)c1ccc(F)cc1
inactive: Potency [1] | Potency [2] | Potency [3] | Potency [8] | Potency [16] | Potency [19] | Potency [17] | Potency [13] | Potency [18]

NC[C@H]1O[C@H](O[C@H]2[C@H](O)[C@@H](O[C@H]3O[C@H](CO)[C@@H](O)[C@H](N)[C@H]3O)[C@H](N)C[C@@H]2N)[C@H](O)[C@@H](O)[C@@H]1O
inactive: activity change [1] -0.795% [at 5.22 µM, stronger effect = higher value] | activation [2] 3.49% [at 6.97 µM] | activation [3] -1.23% [at 5.23 µM] | activity change, negative = cytotoxicity [6] 4.31% [at 5.99 µM] | activity change, negative = cytotoxicity [7] 3.51% [at 5.99 µM] | activity change, negative = cytotoxicity [8] 2.96% [at 5.99 µM] | activity change, negative = inhibition [17] -1.06% [at 8.39 µM] | activity change, negative = inhibition [13] 0.292% [at 8.39 µM] | activation [14] 0% [at 8.39 µM] | activity change, negative = inhibition [15] -3.37% [at 8.38 µM]

C[N+]1(C)CCC(OC(=O)C(O)(c2ccccc2)C2CCCC2)C1 (configuration not stated)
inactive: Potency [1] | Potency [2] | Potency [3] | Potency [8] | Potency [16] | Potency [9] | Potency [10] | Potency [12] | Potency [19] | Potency [17] | Potency [13] | Potency [14] | Potency [15]
